Values joined by “and” are separate entries in the source; they are usually repeats but may differ in a detail not shown here. Equal entries are not always repeated. Where a structure was tested more than once in an assay, its records may differ in their call. Active and inactive are the calls of the source. The calls were made as follows: active = hit-call score of the fitted dose curve at least 0.9, where 1 is the maximum; inactive = score below 0.9.

The test can be described thus: ATG_EGR_CIS: Attagene CIS-FACTORIAL HepG2 Assay for human Early Growth Response 1 (EGR1) (AID 2282938). The note with it: HepG2 Attagene CIS-FACTORIAL EGR reporter mRNA; actives raise or lower the signal. Here is the method: ATG_CIS is a cell-based, multiplexed-readout assay that uses HepG2, a human liver cell line, with measurements taken at 24 hours after chemical dosing in a 24-well plate.ATG_EGR_CIS is one of 52 assay component(s) measured or calculated from the ATG_CIS assay. It is designed to make measurements of mRNA induction, a form of inducible reporter, as detected with fluorescence intensity signals by Reverse transcription polymerase chain reaction (RT-PCR) and Capillary electrophoresis technology.Data from the assay component ATG_EGR_CIS was analyzed into 1 assay endpoint. This assay endpoint, ATG_EGR_CIS, was analyzed with bidirectional fitting relative to DMSO as the negative control and baseline of activity. Using a type of inducible reporter, measures of mRNA for gain or loss-of-signal activity can be used to understand the reporter gene at the transcription factor-level as they relate to the gene EGR1. Furthermore, this assay endpoint can be referred to as a primary readout, because this assay has produced multiple assay endpoints where this one serves a reporter gene function. To generalize the intended target to other relatable targets, this assay endpoint is annotated to the dna binding intended target family, where the subfamily is zinc finger.
Human liver HepG2 cells are transiently transfected with multiple reporter transcription units (MRTUs) in 6-well plates using FuGene 6 reagent (Roche; 3 ml FuGene/1 mg DNA). The MRTU constructs are regulated by a cis-regulating element (promoter). […] A major difference between the CIS and TRANS system is that in CIS activities of endogenous TFs are measured, whereas the TRANS assay evaluates changes in activities of exogenous, chimeric NR-Gal4 proteins. […] At the end of 24 hour incubation, total RNA was isolated using TriZol reagent (Invitrogen). The isolated RNA is then reverse-transcribed using oligo(dT) primer and Mo-MLV reverse transcriptase (Invitrogen) with DNAse I (Ambion) treatment for 30 min. The one-tenth of the produced cDNA was amplified by PCR using Taq DNA polymerase (Invitrogen) and two reporter sequence-specific primers. The PCR products were fluorescently labeled by primer extension with 6-arboxyfluorescein (6-FAM) 5'-labeled reporter sequence-specific primer (2 min at 95 C, 20 s at 68 C and 10 min at 72 C) and these products were digested with 5U of HpaI (New England Biolabs) for 2h at 37 C. The fragments were purified using Qiaquick PCR columns (Qiagen), analyzed on an ABI 3130xL genetic analyzer (Applied Biosystems) with peak positions identified by using a set of X-rhodamine (ROX)-labeled MapMarker1000 molecular weight standards (BioVentures). The raw capillary electrophoresis data was processed using Attagraph software (Attagene).
In the case of `CC(C)(c1ccc(O)cc1)c1ccc(O)cc1`, the compound was called inactive and the AC50 (commonly the concentration at which the activity in the assay is half-maximal) is 100 µM (active) [middle of 6 runs].

For the compound `C#C[C@]1(O)CC[C@H]2[C@@H]3CCC4=CC(=O)CC[C@@H]4[C@H]3CC[C@@]21CC`, the call was inactive.

On to `C[C@]12CC[C@@H]3c4ccc(O)cc4C[C@@H](CCCCCCCCCS(=O)CCCC(F)(F)C(F)(F)F)[C@H]3[C@@H]1CC[C@@H]2O` (stereo partly specified), for which the outcome was inactive.

As for `S=C(S)NCCNC(=S)S.[Mn+2].[S-]C([S-])=NCCN=C([S-])[S-].[Zn+2]`, the AC50 is 16.2 µM (active) and 16.5 µM (active) and 3.53 µM (active); the compound was classed as inactive.

Take `CCSC(=O)N(CC(C)C)CC(C)C`: the call was inactive.

In the case of `CCCCOC(=O)[C@@H](C)Oc1ccc(Oc2ccc(C(F)(F)F)cn2)cc1`, the compound was classed as inactive.

Take `CC(C)(C)[C@@H](O)[C@@H](Cc1ccc(Cl)cc1)n1cncn1`: the AC50 was 26.1 µM (active).

Regarding `CCCCOC(=O)C(C)Oc1ccc(Oc2ccc(C(F)(F)F)cn2)cc1` (stereo unspecified), the call was inactive.

For the compound `CC(=O)S[C@@H]1CC2=CC(=O)CC[C@]2(C)[C@H]2CC[C@@]3(C)[C@@H](CC[C@@]34CCC(=O)O4)[C@H]12`, the result was inactive; the AC50 was 17.6 µM (active) and 27.2 µM (active).

As to `CCN(Cc1c(F)cccc1Cl)c1c([N+](=O)[O-])cc(C(F)(F)F)cc1[N+](=O)[O-]`, the call was inactive.

Turning to `CCC(C)OC(=O)N1CCCCC1CCO` (stereo unspecified), the compound was called inactive.

With `CCNc1nc(N)nc(Cl)n1`, the call was inactive.

Turning to `COC(=O)c1ccccc1S(=O)(=O)NC(=O)Nc1nc(OC(F)F)cc(OC(F)F)n1`, the outcome was inactive.

In the case of `CCN(CC)C(=O)c1cccc(C)c1`, the outcome was inactive.

As for `C#CCOC(=O)[C@@H](C)Oc1ccc(Oc2ncc(Cl)cc2F)cc1`, the compound was called inactive.

Consider `CCOC(=O)NCCOc1ccc(Oc2ccccc2)cc1`, for which the AC50 is 50 µM (active).

As to `Cc1nn(C)c(Oc2ccccc2)c1C=NOCc1ccc(C(=O)OC(C)(C)C)cc1`, the AC50 is 0.934 µM (active).

For the compound `COc1c(Cl)ccc(Cl)c1C(=O)O`, the compound was called inactive.

In the case of `COC(=O)c1ccc(CNS(C)(=O)=O)cc1S(=O)(=O)NC(=O)Nc1nc(OC)cc(OC)n1`, the result was inactive.

For `CCCCC(CC)COC(=O)c1ccccc1C(=O)O` (stereo unspecified), the compound was classed as inactive.

For `COC(=O)c1ccc(I)cc1S(=O)(=O)NC(=O)Nc1nc(C)nc(OC)n1`, the compound was called inactive.

For the compound `COC(=O)c1cccc(C)c1S(=O)(=O)NC(=O)Nc1nc(OCC(F)(F)F)nc(N(C)C)n1`, the result was inactive.

For the compound `O=C(O)c1ccccc1`, the outcome was inactive.

For `CCOC(=O)C(C)Oc1ccc(Oc2cnc3cc(Cl)ccc3n2)cc1` (stereo unspecified), the compound was classed as inactive.

`CCCN(CCC)C(=O)SCC`: the compound was classed as inactive.

For `S=C([S-])NCCNC(=S)[S-].[Mn+2]`, the outcome was inactive.

As for `COC(=O)c1ccccc1C(=O)O`, the compound was classed as inactive.

For `CCOC(=O)C(C)Oc1ccc(Oc2nc3ccc(Cl)cc3o2)cc1` (stereo unspecified), the compound was classed as inactive.

For the compound `Oc1ccc(C(c2ccc(O)cc2)C(Cl)(Cl)Cl)cc1`, the result was inactive.

As to `CCCOC(=O)NCCCN(C)C`, the compound was classed as inactive.

In the case of `COCCO`, the compound was classed as inactive.

Regarding `CC(=O)[C@H]1CC[C@H]2[C@@H]3CCC4=CC(=O)CC[C@]4(C)[C@H]3CC[C@]12C`, the AC50 is 22.6 µM (active) and 50.7 µM (active) and 26.7 µM (active); the outcome was inactive.

As for `CN(C)C(=O)Nc1ccc(Cl)c(Cl)c1`, the result was inactive and the AC50 is 60.3 µM (active).

As to `CCOC(=O)[C@H](C)Oc1ccc(Oc2nc3ccc(Cl)cc3o2)cc1`, the compound was called inactive.

For `CC(C)CCCCCCc1ccc(O)cc1`, the call was inactive; the AC50 is 17.7 µM (active) and 17.3 µM (active).
